Data taken from paper PMC4336329 (PLoS ONE, 2015).
The whole screen tested about 310,000 compounds, of which about 14,000 (4.5%) showed an effect of 50% or more. Effects have a minus sign here. The sample as a whole holds a higher share of strong results than the screen did.

Each molecule was assayed against human ether-à-go-go-related gene (hERG) potassium channel (human, UniProt Q12809) (assay: primary screen, population patch clamp on CHO cells stably expressing hERG; higher = less effect of the substance).
human ether-à-go-go-related gene (hERG) potassium channel, sequence (Q12809 whole entry, looked up): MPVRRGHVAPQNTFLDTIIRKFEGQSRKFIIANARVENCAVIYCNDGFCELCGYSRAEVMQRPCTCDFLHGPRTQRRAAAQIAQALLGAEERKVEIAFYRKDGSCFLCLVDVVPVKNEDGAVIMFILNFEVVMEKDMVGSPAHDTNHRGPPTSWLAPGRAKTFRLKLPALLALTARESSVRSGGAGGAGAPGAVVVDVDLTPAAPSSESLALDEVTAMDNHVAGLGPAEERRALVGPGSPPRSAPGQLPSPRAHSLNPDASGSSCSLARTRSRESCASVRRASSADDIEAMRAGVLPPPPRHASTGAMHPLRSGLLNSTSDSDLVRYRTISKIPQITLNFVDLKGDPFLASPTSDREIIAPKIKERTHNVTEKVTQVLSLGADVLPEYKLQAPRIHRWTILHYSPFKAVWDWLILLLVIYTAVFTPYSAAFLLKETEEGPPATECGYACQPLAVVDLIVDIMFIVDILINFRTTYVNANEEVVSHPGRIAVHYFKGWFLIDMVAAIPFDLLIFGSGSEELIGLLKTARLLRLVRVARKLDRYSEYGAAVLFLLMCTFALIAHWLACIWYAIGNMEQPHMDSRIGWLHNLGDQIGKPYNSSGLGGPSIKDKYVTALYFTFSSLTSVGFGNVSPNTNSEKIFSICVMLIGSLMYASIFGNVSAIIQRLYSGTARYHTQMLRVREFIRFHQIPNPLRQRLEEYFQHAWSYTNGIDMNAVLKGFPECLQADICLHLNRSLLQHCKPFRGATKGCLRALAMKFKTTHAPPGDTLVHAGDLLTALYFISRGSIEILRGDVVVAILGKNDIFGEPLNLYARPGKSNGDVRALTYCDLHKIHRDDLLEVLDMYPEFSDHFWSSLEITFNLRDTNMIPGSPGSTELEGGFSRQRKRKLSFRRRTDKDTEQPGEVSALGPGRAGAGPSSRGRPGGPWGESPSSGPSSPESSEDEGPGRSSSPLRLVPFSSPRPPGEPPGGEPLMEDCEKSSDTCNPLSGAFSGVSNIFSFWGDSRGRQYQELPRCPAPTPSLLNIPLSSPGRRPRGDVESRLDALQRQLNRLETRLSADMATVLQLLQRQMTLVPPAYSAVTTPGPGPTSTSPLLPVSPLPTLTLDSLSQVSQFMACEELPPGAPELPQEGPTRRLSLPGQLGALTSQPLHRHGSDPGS
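Note: peak tail current of the secondary pulse compared with the same well before compound.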

SMILES	hERG current change (%, negative = inhibition) at 10uM [%]
COc1ccccc1/C=C/CN1CCN(c2ccccc2)CC1	-15.6
N#CCCn1cc(C(=O)Nc2ccc([N+](=O)[O-])cc2)c(-c2ccccc2)n1	-80.1
COc1cc(N/C(N)=N/c2nc(C)cc(C)n2)cc(OC)c1	-49.8
O=C(NCC(c1ccco1)N1CCc2ccccc2C1)c1ccccc1 (centres unmarked)	-19
CCc1nc(SCC(=O)N2c3ccccc3CC2C)c2c(C)c(C)sc2n1 (centres unmarked)	-5.78
CCOCCCNC(=O)c1cc2c(=O)n3cccc(C)c3nc2n1C	12.4
O=C1CC(NNc2nc3ccccc3s2)C(=O)N1c1ccccc1 (centres unmarked)	-1.89
Cc1nc2c3ccccc3n(CCN3CCCCC3)c2s1.Cl	-28.9
O=C(COc1ccc(C(=O)c2ccccc2)cc1)NC1CCCCCC1	-21.9
Clc1ccccc1OCCN1CCC(Cc2ccccc2)CC1.O=C(O)C(=O)O	-73.4
O=C(COc1ccc(Br)cc1)N1CCN(C2CCCC2)CC1	-63.6
COc1ccc(C(CNC(=O)COc2ccccc2C)N2CCCCC2)cc1 (centres unmarked)	-20.7
Cc1ccc(Nc2ccc(C(N)=O)cc2[N+](=O)[O-])cc1C	8.9
Cc1nnc2c(NC3CCCCC3)nc3ccccc3n12	1.89
CCn1cc(C(=O)NCC2CCCO2)c(=O)c2cc(S(=O)(=O)N3CCCCCC3)ccc21 (centres unmarked)	-51.3
O=C(c1cccnc1)N1c2ccccc2Sc2ccccc21	-18.1
COCCCN(C(=O)c1ccco1)c1nc(-c2ccc(OC)cc2)cs1	1.81
COc1ccc(OC)c(NC(=O)C(C)Oc2ccc(Br)cc2)c1 (centres unmarked)	5.96
COCCCNC(=O)CNC(=S)N(Cc1ccccc1)Cc1cccnc1	-9.77
Nc1c(C(=O)N2CCCC2)sc2nc(-c3ccccc3)ccc12	-70.7
O=C(C1=C[C@H](C2CCCCC2)C[C@H](OCCCCO)O1)N1CCN(Cc2ccccc2)CC1	-46.4
CCNS(=O)(=O)c1ccc(NC(=S)N2CCc3ccccc32)cc1	22.9

SMILES	hERG current change (%, negative = inhibition) at 10uM [%]
COc1ccc(C(=O)C2CCCN(Cc3cc(Cl)ccc3O)C2)c(OC)c1 (centres unmarked)	-26.8
O=C(COC(=O)CNC(=O)c1sc2ccccc2c1Cl)Nc1cc(Cl)cc(Cl)c1	-54.7
CSc1nnc2c3cc(C)ccc3n(Cc3ccccc3)c2n1	2.55
O=C(CN1C(=O)NC2(CCCc3ccccc32)C1=O)c1ccc(F)cc1 (centres unmarked)	-17
CCCCNC(=O)c1nn2cc(Br)cnc2c1Br	-62.3
CCOC(CNC(=O)c1cccn2c(=O)c3c(C)c(C)sc3nc12)OCC	-12.5
COc1ccc(-c2nc(CSCC(=O)NCc3ccc4c(c3)OCO4)c(C)o2)cc1	-6.05
COc1ccc(NC(C)=O)cc1NC(=O)CN1CCN(C2c3ccccc3-c3ccccc32)CC1	3.55
CCCc1nnc(SCC(=O)Nc2ccc(OCC)cc2)n1N	-3.79
CCOC(=O)c1cc2c(=O)n3ccccc3nc2n(Cc2ccco2)c1=NC(=O)c1ccc(OC)cc1OC	-54.2
C=CCN1C(=O)/C(=C/c2ccc(OC)cc2)S/C1=N/c1nccs1	13.4
Cc1cc(C)cc(C(=O)N(CCc2ccccc2)C2=CC3CCC(C2)N3C)c1.Cl (centres unmarked)	-60.7
Cc1ccc(-n2c(=O)c3c(C)c(C)sc3n(Cc3cc(=O)n4ccccc4n3)c2=O)cc1C	-4.43
CCCCCn1c(=O)c(C(=O)OCC)c(O)c2ccccc21	-64
Cc1cc(N/N=C\c2ccccc2)nc(-c2ccccc2O)n1	4.95
Cc1cc(Nc2ccc(O)cc2)ccc1N	14.1
CC1CCCCC1NC(=O)CCS(=O)(=O)c1cc2c(cc1Cl)NC(=O)CO2 (centres unmarked)	-30.5
C=CCN(C(=O)CCC(=O)O)C1CC(=O)N(c2ccc(OCCC)cc2)C1=O (centres unmarked)	0.711
Cc1c(C(=O)N(C)CCCCN2CCOCC2)oc2c(F)cccc12	4.14
COc1ccc(C(=O)Nc2ccc(Cl)cc2F)cc1S(=O)(=O)N1CCCC1	-48.1
Cc1ccc(OCC(=O)NC(C)c2ccccc2)cc1 (centres unmarked)	-1.19
CCC(=O)c1ccc(OCC(=O)N2CCN(S(=O)(=O)c3ccc(Cl)s3)CC2)cc1	-4.53
